Inconclusive results are not listed. Where a call stands in place of a potency, no number is given. Calls of active or inactive are those of the source. Calls come from the whole dose curve; as a rule, active = well fitted cell-killing curve with a large enough effect in the repeat runs (not every such curve was filed as active); inconclusive = weak or mixed curves, or effect the other way; inactive = no such curve, though single readings can be large or run the other way.

This passage reports Potency results from PubChem BioAssay (Tox21).
Potency is the fitted concentration of half-maximal effect.

The assay is described as follows: qHTS assay to identify small molecule antagonists of the estrogen related receptor signaling pathway with the pleiotropic PPARgamma coactivator (PGC) from Tox21 10K library - cell viability counter screen (AID 1224840). Note: nearly all actives have a fitted effect of over 40% in size. The following applies: PGC/ERR reporter cells viability, CellTiter-Fluor, 17.5 h; series mostly up to 92.4 µM. A digest of the protocol:
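Seeded PGC/ERR cells (2,000/well, 6 h, 37 C/5% CO2) get compound by pin tool; 17.5 h incubation at 37 C; CellTiter-Fluor added, 30 min, fluorescence measured.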
(In general: qHTS replaces the single test concentration by a dilution series.)
`CCOC(=O)C1(c2ccccc2)CCN(CCC(C#N)(c2ccccc2)c2ccccc2)CC1`: the Potency result was “inactive”.

For the compound `FC(Cl)(Cl)Cl`, the Potency result is “inactive”.

For `CC(=O)Nc1ccc2c(c1)Cc1ccccc1-2`, the Potency entry was “inactive”.

`Cc1c(Cl)c(=O)oc2cc(OP(=O)(OCCCl)OCCCl)ccc12`: the Potency result is “inactive”.

On to `CC(C)[C@H](C(=O)OC(C#N)c1cccc(Oc2ccccc2)c1)c1ccc(OC(F)F)cc1` (stereo partly drawn), for which the Potency entry was “inactive”.

With `CCOC(=O)OC1=C(c2cc(C)ccc2C)C(=O)NC12CCC(OC)CC2` (stereo not drawn), the Potency result was “inactive”.

As to `C[C@H]1CC[C@@H]2[C@@H](C)[C@H]3[C@H](C[C@H]4[C@@H]5CC=C6CC(O[C@@H]7O[C@H](CO)[C@H](O)[C@H](O[C@@H]8O[C@H](CO)[C@@H](O)[C@H](O)[C@H]8O)[C@H]7O[C@H]7O[C@@H](C)[C@H](O)[C@@H](O)[C@H]7O)CC[C@]6(C)[C@H]5CC[C@]34C)N2C1` (stereo partly drawn), the Potency was 22.4 µM (active).

`COc1ccc(OC)c(CC(C)N)c1` (stereo not drawn): the Potency result was “inactive”.

In the case of `Clc1ccc(-c2ccc(Cl)c(Cl)c2Cl)c(Cl)c1Cl`, the Potency result was “inactive”.

Take `Cn1cc(C2=C(c3cn(C4CCN(Cc5ccccn5)CC4)c4ccccc34)C(=O)NC2=O)c2ccccc21`: the Potency entry is “inactive”.

On to `CCN`, for which the Potency entry was “inactive”.

For the compound `CCCCCCCCCCCCCN1CC(C)OC(C)C1` (stereo not drawn), the Potency entry was “inactive”.

As to `N#CCCSCCC#N`, the Potency entry was “inactive”.

As for `O=C(O)COc1nc(Cl)c(Cl)cc1Cl`, the Potency result was “inactive”.

As for `O=C1NCN(c2ccccc2)C12CCN(CC1COc3ccccc3O1)CC2` (stereo not drawn), the Potency result was “inactive”.

Turning to `CCCN(CC)CC1COC2(CCC(C(C)(C)C)CC2)O1` (stereo not drawn), the Potency entry was “inactive”.

As for `CC(C)(C)OO`, the Potency result was “inactive”.

Consider `ClC1=C(Cl)C2(Cl)C3C(Cl)C=CC3C1(Cl)C2(Cl)Cl` (stereo not drawn), for which the Potency result is “inactive”.
